FLuc modulator: qHTS profiling assay for firefly luciferase inhibitor/activator using purifed enzyme and Km concentrations of substrates (counterscreen for miR-21 project). purified FLuc, Km substrates, luminescence inhibition. Potency, µM (series often up to 57.5 µM), most hits filed as inhibitors. 6.9% of 360,000 active. AID 588342, 2011; further: nearly all actives have a fitted effect of over 55% in size
Target sequence (P08659 whole entry, looked up): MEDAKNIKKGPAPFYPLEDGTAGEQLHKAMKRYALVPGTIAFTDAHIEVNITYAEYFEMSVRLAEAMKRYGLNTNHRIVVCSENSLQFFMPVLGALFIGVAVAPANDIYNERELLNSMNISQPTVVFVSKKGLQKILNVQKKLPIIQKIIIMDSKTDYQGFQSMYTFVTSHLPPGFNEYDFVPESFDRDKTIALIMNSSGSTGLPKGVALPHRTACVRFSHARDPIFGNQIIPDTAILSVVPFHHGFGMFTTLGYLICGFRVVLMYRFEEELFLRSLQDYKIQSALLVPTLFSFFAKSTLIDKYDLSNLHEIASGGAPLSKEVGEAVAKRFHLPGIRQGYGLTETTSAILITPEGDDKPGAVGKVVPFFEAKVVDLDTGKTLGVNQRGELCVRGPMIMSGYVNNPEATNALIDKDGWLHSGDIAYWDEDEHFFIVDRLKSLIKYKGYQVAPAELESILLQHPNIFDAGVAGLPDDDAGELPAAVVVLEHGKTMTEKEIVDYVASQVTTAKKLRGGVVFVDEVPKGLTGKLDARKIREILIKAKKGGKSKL
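Purified P. pyralis luciferase (10nM final) with 10uM D-luciferin and 10uM ATP (Km levels) in 50mM Tris acetate pH 7.5, 10mM Mg acetate, 0.01% Tween-20, 0.05% BSA; qHTS 6-point titration, ~60 µM downward; luminescence read.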
SMN2 splice enh: qHTS Assay for Enhancers of SMN2 Splice Variant Expression; HEK293 SMN2-luciferase splicing reporter, luminescence, 30-36 h; 2.8% of 210,000 active; AID 1458, 2008; Potency, µM (top dose mostly 46.1 µM), hits mostly activators; further: nearly all actives have a fitted effect of over 55% in size
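HEK293 cells carry an SMN2 minigene-luciferase reporter in which exon 7 inclusion puts luciferase in frame. Cells were seeded at 2000 cells/well, attached for 10-12 hours, then exposed to compounds for 30-36 hours at 37C before ONE-Glo luminescence.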
NPC1 promoter act: qHTS Assay for NPC1 Promoter Activators. Huh7 NPC1 promoter luciferase reporter, 24 h. 2.4% of 320,000 active. AID 485313, 2010. Potency, µM (highest dose often 9.22 µM), actives largely listed as activators; further: nearly all actives have a fitted effect of over 60% in size
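Stably transfected Huh7 (NPC1 promoter→luciferase), 1500 cells/well in Opti-MEM + 10% FBS, 2 h settle, then compound 24 h at 37 °C. Luminescence after 10 min with Amplite reagent.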
ELG1 genotoxic: qHTS screen for small molecules that induce genotoxicity in human embryonic kidney (HEK293T) cells expressing luciferase-tagged ELG1 | 1.3% of 330,000 active | AID 504466, 2011 | Potency, µM (titrated, usually from 46 µM), most hits filed as activators | HEK293T ELG1-luciferase reporter, luminescence, 16 h; further: nearly all actives have a fitted effect of over 60% in size
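Step 1: seed 2,000 HEK293T ELG1-luciferase cells per well. Step 2: add compound or DMSO, incubate 16 hr at 37 °C. Step 3: ONE-Glo, 30 min at room temperature, read luminescence.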
Rab9 prom act: qHTS Assay for Rab9 Promoter Activators. Huh7 Rab9 promoter-luciferase reporter, luminescence, 24 h. Potency, µM (doses to about 9.22 µM), actives largely listed as activators. 2.8% of 320,000 active. AID 485297, 2010; further: nearly all actives have a fitted effect of over 60% in size
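Cells were plated at 1500 per well in reduced-serum medium with 10% FBS and left 2 h. Compound in DMSO was then added for 24 h at 37 °C. Reporter signal was read by luminescence after 10 min with luciferase detection reagent.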
Numbers stand for hits; i = inactive; ? = inconclusive; nt = no result given; ! = not confirmed by another sample; [ ] = remark or other dose. Rows were chosen to be rich in hits. Some 7.4% of all compounds tested hit in one or more screens of this group. The call rests on the fitted dose curve; in most records, active means well fitted curve in the direction sought with a large enough effect; inconclusive means small, poorly fitted or top-dose-only effect, or another doubt; inactive means no such curve, though single readings can be large; an effect the other way counts as inactive or inconclusive.

SMILES	FLuc modulator	SMN2 splice enh	NPC1 promoter act	ELG1 genotoxic	Rab9 prom act
CCOc1ccc(NC(=O)Nc2ccc3nccnc3c2)cc1	19µM	i	i	i	i
COc1cccc(NC(=O)c2sc3nc4n(c(=O)c3c2C)CCC4)c1	19µM!	nt	?	?	4µM
Cc1cc(C)c2c(N)c(C(=O)N/N=C/c3cccs3)sc2n1	?	nt	1.8µM	?	1.6µM
Cc1ccc(C)o1	nt	i	nt	nt	nt
COc1ccc(-c2cn3nc(N4CCCC(C(=O)NCc5ccccc5Cl)C4)sc3n2)cc1 (stereo not drawn)	9.5µM	nt	nt	nt	nt
Cn1nc(C(=O)NCCc2ccc(S(N)(=O)=O)cc2)c2ccccc2c1=O	i	nt	i	i	i
COc1cc(/C=N/Nc2ccc(Cl)nn2)cc(OC)c1O	13µM	nt	i	i	i
Cc1c(C(=O)Nc2cc(F)ccc2F)sc2nc3n(c(=O)c12)CCCCC3	i	nt	2.82µM	16.4µM	1.58µM
COCc1nnc(NC(=O)c2cccs2)s1	i	i	i	i	i
CC(C)[C@H](NC(=O)[C@@H]1Cc2c([nH]c3ccccc23)C2c3ccccc3C(=O)N21)C(=O)N1CCC[C@@H]1C(=O)O (stereo partly drawn)	i	nt	i	i	i
CCCn1nc(NC(=O)c2ccco2)c2cc3cc(C)ccc3nc21	?	nt	i	i	i
CC(C)(C)c1ccc(C(=O)NCCOc2ccccc2F)cc1	0.27µM	nt	i	0.73µM	?
O=C(Nc1ccc2nn(-c3ccccc3)nc2c1)c1cccnc1	?	i	3.5µM	i	?
O=C(c1ccco1)N1CCN(Cc2c(Cl)cccc2Cl)CC1	27µM	nt	?	?	3.2µM
O=C(C[n+]1ccc(Cc2ccccc2)cc1)Nc1ccccc1	i	i	i	i	i
CCn1c(=O)c(C(=O)Nc2ccc(C)cc2)c(O)c2ccccc21	?	nt	i	i	i
O=C(CCN1C(=O)/C(=C/c2ccco2)SC1=S)Nc1ccc(O)cc1C(=O)O	?	nt	i	i	i
CCOC(=O)C1(Cc2ccccc2Cl)CCN(C(=O)CCn2ccnc2C)CC1	19µM	nt	i	i	?
COc1ccc(-c2ccc(C(=O)C3CC3)cc2)cc1	1.51µM	nt	2.82µM	2.91µM	1.78µM
COc1cc(/C=C2/SC(=S)N(CC(=O)O)C2=O)ccc1OC(=O)c1ccco1	7.6µM	nt	i	i	i
COCCN(CCOC)Cc1c(O)ccc2c1O/C(=C\c1ccc(C)o1)C2=O	?	nt	i	i	i
COc1ccc(-c2cc(C(=O)Nc3ccccc3F)on2)cc1	i	?	i	?	3.2µM
C[C@H](NC(=O)N1CCc2nc(-c3ccccc3)c3c(c2C1)CO[C@@H](C)C3)c1ccccc1	nt	i[9.22 µM]	nt	nt	nt
Cc1cc(C)n(CCOC(=O)c2sc3ccccc3c2Cl)n1	8.49µM	i	i	i	i
COc1ccc(/C=C2\CCc3ccccc3C2=O)cc1O	0.338µM	nt	i	3.66µM	i
SMILES	FLuc modulator	SMN2 splice enh	NPC1 promoter act	ELG1 genotoxic	Rab9 prom act
Cc1cc(/C=N/Nc2ccc([N+](=O)[O-])cn2)c(C)n1-c1ccccc1	?	?	?	?	3.5µM
O=C1Nc2cc(C(F)(F)F)ccc2N2CCCCC12 (stereo not drawn)	i	nt	i	i	i
CCOC(=O)c1cnn(-c2ccccc2)c1-n1cccc1C(=O)C(=O)Nc1ccccc1	i	i	i	i	i
O=C(NC(=S)Nc1nc2ccccc2s1)c1cccs1	1.07µM	2µM	?	?	3.55µM
O=C(Nc1nc(-c2cccs2)cs1)c1ccc(S(=O)(=O)N2CCCCC2)cc1	i	i	i	i	i
Cc1ccccc1N(C)S(=O)(=O)c1nnc(NC(=O)c2ccccc2F)s1	6µM	nt	i	i	i
Cc1ccc(N2C(=O)CC(c3ccccc3F)C3=C2COC3=O)cc1Cl (stereo not drawn)	i	i	nt	nt	nt
CSc1ccc(C(=O)C2CCCN(C(=O)Cc3nonc3C)C2)cc1 (stereo not drawn)	i	nt	i	i	i
CCOc1ccc(C(=O)NCC(=O)OCc2c(F)cccc2Cl)cc1	?	i	i	i	i
Cc1ccc(C(=O)N(C)c2ccc(OCC(=O)N3c4ccc(C)cc4C4CN(C)CCC43)cc2)cc1 (stereo not drawn)	3µM	11µM	i	?	?
CCCCN=C1NN=C(c2ccc(C)c(C)c2)CS1	23.9µM	14.1µM	2.82µM	i	1.58µM
Cc1ccc(/C=C(\C#N)C(=O)Nc2cccc(Br)c2)o1	i	i	nt	nt	nt
Cc1cccc(NC(=O)c2cc3c(=O)n(Cc4cccnc4)ccc3nc2C)c1	i	nt	nt	nt	nt
Cn1c(=O)c2cn(-c3ccc4c(c3)OCCO4)cc2n(C)c1=O	?	?	?	11µM	?
O=C(Cn1cnc2ccccc2c1=O)Nc1ccc2c(c1)OCCO2	9.53µM	12.6µM	2.24µM	?	1.78µM
COCC(C)n1c(C)cc(C(=O)CSc2nnc(N)s2)c1C (stereo not drawn)	8.49µM	?	?	8.2µM	3.98µM
CCC(Oc1ccccc1F)C(=O)Nc1c(C(=O)c2ccccc2)oc2ccccc12 (stereo not drawn)	i	i	nt	nt	nt
Cc1ccc(-n2[nH]c(C)c(C=Nc3ccc(S(=O)(=O)Nc4nccs4)cc3)c2=O)cc1C	19µM	i	i	i	i
CCOc1ccc(C(=O)Nc2c(C(N)=O)oc3ccccc23)cc1	10.7µM	i	i	i	i
O=C(c1ccc(Br)o1)N1CCCc2ccccc21	i	i	i	i	i
c1ccc(CN2CCN(CCOCCOc3ccc4c(c3)CCC4)CC2)cc1	i	nt	i	i	i
O=C(C1CCN(S(=O)(=O)Cc2ccccc2)CC1)N1CCN(c2ccccc2F)CC1	i	nt	nt	nt	nt
Cc1ccccc1C(=O)Nc1cccc(C(=O)Nc2ccccc2C(=O)O)c1	26.9µM	nt	i	i	i
Cc1cc(Cl)ccc1OCc1cc(=O)n2c3c(sc2n1)CCCC3	i	i	nt	nt	nt
O=C(/C=C/c1ccc(Cl)c(Cl)c1)n1cccn1	2.7µM	i	i	i	i
SMILES	FLuc modulator	SMN2 splice enh	NPC1 promoter act	ELG1 genotoxic	Rab9 prom act
COC(=O)Cc1c(C)nc2nc(-c3ccc(Cl)cc3)[nH]n2c1=O	11µM	i	i	?	i
Cc1ccc2scc(N3CCN(c4cccc(C(F)(F)F)c4)CC3)c(=O)c2c1	i	nt	nt	nt	nt
Cc1cc(NC(=O)c2cccc([N+](=O)[O-])c2)no1	i	nt	i	i	i
O=C(c1csnn1)N1CCC2(CCCN(c3ccncc3)C2)CC1	nt	i	nt	nt	nt
COCc1nnc(NC(=O)c2sc3ccccc3c2Cl)s1	5.36µM	i	?	?	?
CC(=O)Nc1ccc(NC(=O)CSc2nnc(-c3ccc4c(c3)OCO4)o2)cc1	nt	nt	nt	i	nt
CCOc1ccccc1-n1c(SCC(=O)Nc2ccccc2C(=O)O)nc2ccccc2c1=O	12µM	nt	?	i	?
Cc1sc(N/N=C/c2ccco2)nc1-c1ccccc1	9.5µM	i	i	?	i
Cc1ccc(C2CCN(C(=S)Nc3cccc(C)c3)C2)cc1 (stereo not drawn)	?	nt	i	i	i
CCCC(=O)Nc1nnc(S(=O)(=O)N2CCCCCC2)s1	11µM!	nt	i	i	i
CCCN(Cc1nnc(-c2ccccc2Cl)o1)C(=O)c1cccc(S(=O)(=O)N2CCOCC2)c1	i	nt	i	i	i
COc1ccc(S(=O)(=O)CCC(=O)NCCc2ccc(C)cc2)cc1	i	i	i	i	i
CCc1ccccc1-n1cnc2cc(C(=O)NC3CCCCCC3)ccc21	i	nt	nt	nt	nt
CCCC(=O)N(C)c1nnc(-c2ccc(OC)cc2)s1	7.6µM	i	i	?	4µM
S=C(NCCNCc1ccccc1)NC1CCCCC1	i	i	i	i	i
Cc1ccc(C(=O)NC(=S)Nc2ccc(-c3cc4ccccc4oc3=O)cc2)c(C)c1	i	i	i	i	i
